Screens (PubChem BioAssay)
PG9 Ab binder = binds the HIV-1 gp120 antibody PG9. AID 624416. 360,000 compounds, 0.43% hits. TR-FRET gp120-PG9 antibody binding. inhibition, % at 6.7 µM; in the data active means inhibition above about 8.5%
ABCB6 inh MLPCN = human ABCB6 transporter inhibition; Q9NP58; K562-ABCB6 porphyrin accumulation, flow cytometry, 1 h; hits give low values; fluorescence ratio to DMSO, % at 10 µM; 360,000 compounds, 0.19% hits; AID 602162;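 active means fluorescence ratio to DMSO below 75%, the collection mean minus 3 SD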;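 further: signal is porphyrin accumulated inside mitochondria; 100% equals median channel fluorescence of DMSO control wells; lower ratio means ABCB6 inhibition with less porphyrin fluorescence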
Target sequence (Q9NP58 whole entry, looked up): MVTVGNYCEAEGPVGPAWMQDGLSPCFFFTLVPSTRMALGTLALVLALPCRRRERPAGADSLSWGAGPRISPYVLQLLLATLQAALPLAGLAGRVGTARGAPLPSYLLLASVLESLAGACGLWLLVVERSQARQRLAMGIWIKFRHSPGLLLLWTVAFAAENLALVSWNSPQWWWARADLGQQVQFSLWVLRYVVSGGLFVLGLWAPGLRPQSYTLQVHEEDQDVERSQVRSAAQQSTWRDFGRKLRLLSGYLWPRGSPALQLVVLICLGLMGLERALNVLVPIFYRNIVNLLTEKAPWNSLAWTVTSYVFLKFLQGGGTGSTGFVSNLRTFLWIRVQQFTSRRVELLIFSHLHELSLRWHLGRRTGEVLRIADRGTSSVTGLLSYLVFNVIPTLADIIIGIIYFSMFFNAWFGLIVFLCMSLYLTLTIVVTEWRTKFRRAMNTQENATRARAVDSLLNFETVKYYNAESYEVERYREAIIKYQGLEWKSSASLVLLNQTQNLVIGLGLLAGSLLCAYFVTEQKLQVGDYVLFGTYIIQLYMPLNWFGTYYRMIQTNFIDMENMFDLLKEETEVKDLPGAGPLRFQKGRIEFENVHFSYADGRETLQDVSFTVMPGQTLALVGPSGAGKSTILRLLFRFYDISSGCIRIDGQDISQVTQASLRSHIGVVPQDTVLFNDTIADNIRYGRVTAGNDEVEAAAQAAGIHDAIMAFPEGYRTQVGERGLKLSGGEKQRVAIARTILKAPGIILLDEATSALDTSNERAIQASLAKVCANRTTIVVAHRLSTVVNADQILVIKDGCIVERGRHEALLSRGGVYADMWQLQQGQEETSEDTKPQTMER
rCAG binder = r(CAG) repeat RNA binding. inhibition, % at 3 µM. 370,000 compounds, 1.3% hits. TO-PRO-1 dye displacement fluorescence;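 active means inhibition above the plate cutoff, the mean of all test compounds on that plate plus 3 SD, cut at about 35% in these data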;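 further: 0% = DMSO alone and 100% = 100 µM mitoxantrone as full dye displacement; higher means more dye released from RNA so lower well fluorescence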
Exocytosis inh = blocks lytic granule exocytosis; TALL-104 LAMP-1 surface exposure, flow cytometry; cells stimulated with thapsigargin and PMA; inhibition, % at 10 µM; 360,000 compounds, 0.66% hits;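 active means inhibition above about 55%, limit read from the data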
rCAG binder conf = r(CAG) RNA repeat binding, confirmation | TO-PRO-1 dye displacement fluorescence | inhibition, % at 3 µM | 4,300 compounds, 70% hits | shares compounds with rCAG binder;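 active means inhibition above a per-plate cutoff, the mean inhibition of sample wells plus 3 SD, cut at about 35% in these data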;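 further: loss of TO-PRO-1 fluorescence as compound displaces dye from 1x1 AA loop RNA; 0% = DMSO only wells and 100% = 100 µM mitoxantrone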
dCAG dye counter = counter-screen for rCAG RNA binders: DNA CAG dye complex inhibitors; shares compounds with rCAG binder; d(CAG) DNA oligo TO-PRO-1 dye displacement, fluorescence; inhibition, % at 3 µM; 4,300 compounds, 94% hits;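 active means inhibition above its plate's cutoff, the mean test-well inhibition plus 3 SD, cut at about 4.8% in these data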;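 further: 0% = DNA dye mix with DMSO and 100% = 100 µM mitoxantrone; hits displace the dye from DNA and so lower well fluorescence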
dCAG dye DR = counter-screen for rCAG binders: inhibitors of DNA CAG TO-PRO-1 complex; AID 686960; IC50, µM; shares compounds with rCAG binder; DNA CAG/GTC duplex TO-PRO-1 dye displacement fluorescence; 250 compounds, 20% hits; in the data active means IC50 below about 10 µM
The depositor's hits bear a star; i = inactive; / = not tested or not shown. Shown are actives, neighbours in structure and some others; about 2.5% of the full set was active somewhere.

SMILES	PG9 Ab binder	ABCB6 inh MLPCN	rCAG binder	Exocytosis inh	rCAG binder conf	dCAG dye counter	others
O=C(Nc1ccc(S(=O)(=O)N2CCOCC2)cc1)c1ccc(Br)o1	-2	99	-1	9	/	/
O=[N+]([O-])c1ccc(Cl)c(S(=O)(=O)Nc2cccc(-c3ccc(N4CCCC4)nn3)c2)c1	-1	96	47*	-2	52*	18*
Cc1ccc(C(=O)NCC(=O)OCC(=O)Nc2ccccc2C#N)s1	0	102	1	-11	/	/
O=C(Cn1cc(COc2ccc(Cl)c(Cl)c2)nn1)NS(=O)(=O)c1ccccc1C(F)(F)F	0	94	59*	10	63*	16*
COCc1[nH]nc2c1C(c1ccc3c(c1)OCO3)N(Cc1ccccc1)C2=O (stereo unspecified)	-1	/	1	/	/	/
Cc1ccc(S(=O)(=O)NN2C(=O)/C(=C/c3ccccn3)SC2=S)cc1	-2	97	45*	2	35*	8.5*
O=C(Nc1ccccc1C(=O)O)c1cc(S(=O)(=O)N2CCCCC2)c(Cl)cc1Cl	0	101	70*	1	62*	20*
CCOC(=O)c1c(C)oc2c1cc(NS(=O)(=O)c1ccc(C(=O)O)cc1)c1ccccc12	-3	104	67*	4	55*	20*
O=C(CCN1C(=O)S/C(=C\c2cccs2)C1=O)Nc1nccs1	1	96	1	0	/	/
CC1(C(=O)NNC(=O)c2ccc(=O)oc2)CC1Br (stereo unspecified)	-3	98	43*	-6	60*	24*	dCAG dye DR=9.9*
N=C1/C(=C\c2ccc(-c3cccc(C(=O)O)c3)o2)C(=O)N=C2SC=C(c3ccccc3)N12	-2	106	86*	-1	91*	70*
O=C1c2ccccc2C(=O)c2c(O)c(O)cc(O)c21	-10	115	42*	2	60*	32*
Cn1c(=O)c2c(-c3ccccc3)n(-c3cc(Cl)c([N+](=O)[O-])cc3O)cc2n(C)c1=O	-1	96	43*	3	42*	11*
COc1cc(NC(C)=O)ccc1-c1cc2ccccc2oc1=O	0	101	7	0	/	/
O=C(O)c1cc(-c2c[nH]c3ccccc23)nc2cc3ccccc3cc12	0	118	54*	-1	35*	13*
CN(C(=O)CSc1cc(Cl)ccc1Cl)C1CCS(=O)(=O)C1 (stereo unspecified)	-3	100	2	42	/	/
CCOc1ccc(/C=C/C(=O)c2cc(Br)ccc(=O)c2O)cc1	-3	108	61*	3	47*	22*
O=C(O)c1cncc(C#CCC2CCCCC2)c1	-1	99	5	4	/	/
CCOc1ccc(NC(=O)Nc2cc(-c3ccccc3)sc2C(=O)OC)cc1	-2	95	3	6	/	/
O=C(/C=C(\O)c1ccccc1)C(=O)NNC(=O)c1ccccc1	-1	99	14	18	/	/
CCCCN(C(=O)c1cccc(S(=O)(=O)N2CCCCC2)c1)C1CCS(=O)(=O)C1 (stereo unspecified)	0	96	-2	0	/	/
CN(Cc1ccc(F)cc1)S(=O)(=O)c1nnc(NC(=O)c2ccccc2)s1	-1	96	42*	7	43*	11*
O=C(O)CC(NC(=O)c1sc2ccccc2c1Cl)c1ccc(OC2CCCC2)cc1 (stereo unspecified)	7	94	59*	-4	73*	25*	dCAG dye DR=i
O=C(O)C1=CC[C@@H](c2ccc(Cl)cc2)N(S(=O)(=O)c2ccc(Cl)cc2)[C@H]1c1ccccc1	0	107	65*	-3	69*	30*
CC(C)(C)NC(=O)C(c1ccnc2ccccc12)n1c(=O)c(-c2ccco2)nc2ccccc21 (stereo unspecified)	2	/	36*	-21	19	15*
SMILES	PG9 Ab binder	ABCB6 inh MLPCN	rCAG binder	Exocytosis inh	rCAG binder conf	dCAG dye counter	others
Cc1cccc(-c2nsc(SCC(=O)Nc3ccc4c(c3)OCO4)n2)c1	0	96	2	-2	/	/
CCN1C/C(=C/c2ccc(OC)c(O)c2)C(=O)/C(=C/c2ccc(OC)c(O)c2)C1	1	99	-1	0	/	/
C[C@@H]1CCN(C2CC2)S(=O)(=O)c2ccc(N3CCC[C@@H]3CO)cc2O1	/	/	1	/	/	/
Nc1ccn([C@@H]2O[C@H](C(=O)N[C@H]3c4ccccc4C[C@H]3O)[C@@H](O)[C@H]2O)c(=O)n1	1	91	0	-4	/	/
Cn1c(SCCN2CCCCC2)nnc1-c1ccccc1Br	0	96	-5	-1	/	/
CCCS(=O)(=O)N1CCCC(C(=O)Nc2ccc3c(c2)CCC3)C1 (stereo unspecified)	-2	105	-3	-1	/	/
O=C(O)c1ccc(-c2nc(-c3ccccc3)c(-c3ccccc3)[nH]2)cc1	0	94	36*	-6	36*	6.0*
C/C=C/COC(=O)c1[nH]c2c(c1C)C(=O)CC(c1ccco1)C2 (stereo unspecified)	1	108	38*	-3	12	9.4*
N#CC(=C1Nc2ccccc2N1)S(=O)(=O)c1ccccc1	0	99	2	-1	/	/
O=C(Nc1cc(S(=O)(=O)Nc2ccccc2F)ccc1Cl)c1ccc(F)cc1F	3	97	47*	13	42*	13*
COc1ccccc1-c1ccc2c(c1)C(C)(Cc1ccc(F)c(Cl)c1)C(=O)N2 (stereo unspecified)	1	95	5	9	/	/
CC(=O)NC(c1ccccc1)c1nc(-c2ccc(Cl)cc2)cs1 (stereo unspecified)	1	101	2	-2	/	/
CCN(c1ccc(C)cc1C)S(=O)(=O)c1nnc(NC(=O)c2ccco2)s1	-1	96	59*	-10	45*	14*
CC(C)(C)c1ccc(CC(=O)N2CCC2(C)C(=O)NS(=O)(=O)c2cccc(OC(F)F)c2)cc1 (stereo unspecified)	1	97	52*	19	41*	9.7*
O=C(Nc1cccc(Oc2ccc(C(=O)O)c(C(=O)O)c2)c1)c1ccc(-c2ccccc2)cc1	1	90	58*	0	53*	19*
Cc1[nH]n(-c2ccccc2)c(=O)c1C=Nc1ccc(S(=O)(=O)Nc2nccs2)cc1	-2	102	43*	-2	41*	13*
Cc1cc(SCC(=O)c2ccc(O)c(O)c2)n2nc(C)c(-c3ccccc3)c2n1	0	99	50*	0	67*	33*
COc1ccc2[nH]c(CN3CCC(CO)(CCOc4ccccc4)CC3)c(C)c2c1	-2	100	-6	20	/	/
